The supplement of paper PMC10849652
Targets with a hit are over-represented here; the source holds about 8,800 in all. About 0.5% of all pairs of compound and target were hits.

What was measured:
Experiment in all cases: log2 fold change, soluble protein after heating vs DMSO (PISA); higher = thermal stabilisation; K562 lysate, 10 uM; active = over 0.2 and 3.5 SD of the protein, either way, in both replicates (recomputed)
[1] = compound: C#Cc1cccc(Nc2ncnc3cc(OCCOC)c(OCCOC)cc23)c1 [erlotinib]
Outline: (§1)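 A 30 min treatment with 10 μM compound was applied to crude K562 extract at 1 mg/mL protein in PBS pH 7.4 with 1 mM MgCl2. Heating for 3 min spanned 48°C-58°C, after which aliquots were pooled, adjusted to 0.5% NP-40 at 4°C and spun at 21,000xg for 90 min. TMTpro 16plex LC-MS/MS of the supernatant, with channel sums equalised, gave values recorded as log-two fold change in thermal stability against solvent controls, from duplicates.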

[2] = compound: C/C(=N\NC(=O)C1=CC(=CC=C1)S(=O)(=O)N2CCOCC2)/C3=C(C=CC(=C3)Cl)O
Outline: as §1

[3] = compound: C1=CC(=CC=C1C2=NC3=C(N2)C=C(C=C3)C(=O)N)OC4=CC=C(C=C4)Cl
Outline: as §1

[4] = compound: C1=CC2=C(C=CC(=C2)/C=C\3/C(=O)NC(=NCC4=CC=CS4)S3)N=C1
Outline: as §1

[5] = compound: C1=CC2=NC=CN=C2C=C1/C=C/3\C(=O)NC(=O)S3
Outline: as §1

[6] = compound: C1=CC=C(C=C1)C2=NC(=C(N2)C3=CC=NC=C3)C4=CC(=C(C=C4)Cl)O
Outline: as §1

[7] = compound: C1=CC=C2C(=C1)C3=NNC4=CC=CC(=C43)C2=O
Outline: as §1

[8] = compound: C1CCN(C1)C(=O)NC2=CC=CC(=C2)NC3=NC=C(C(=N3)NCCC4=CN=CN4)Br
Outline: as §1

[9] = compound: C1CN(CCC1(CC2=CC=C(C=C2)Cl)N)C3=NC=NC4=C3C=CN4
Outline: as §1

[10] = compound: C1COCCN1CCN2C3=CC=CC=C3N=C2NC(=O)C4=CC(=CC=C4)[N+](=O)[O-] [IRAK-1-4 Inhibitor I]
Outline: as §1

[11] = compound: C=CC(=O)N1CCC[C@@H](n2nc(-c3ccc(Oc4ccccc4)cc3)c3c(N)ncnc32)C1 [ibrutinib]
Outline: as §1

[12] = compound: CC(=O)c1cnc2ccc(-c3cc(Cl)c(O)c(Cl)c3)nc2c1N[C@H]1CC[C@H](CN(C)C)CC1
Outline: as §1

[13] = compound: CC(C)(C)Cn1c(N)nc2ccc(-c3[nH]c(C(C)(C)C)nc3-c3ccc(F)cc3)nc21 [ralimetinib]
Outline: as §1

[14] = compound: CC(C)(O)CC(=O)NCCn1ccc2ncnc(Nc3ccc(Oc4cccc(C(F)(F)F)c4)c(Cl)c3)c21
Outline: as §1

[15] = compound: CC(C)C1=C2N=C(C=C(N2N=C1)NCC3=CC=CC=C3)NCCCCCCN
Outline: as §1

[16] = compound: CC1=C(C(CC(=O)N1)C2=CC=C(C=C2)C(F)(F)F)C(=O)NC3=C(C=C4C(=C3)C=NN4)F
Outline: as §1

[17] = compound: CC1=C(C2=C(C=C1)C(=O)C3=CC=CC=C3N2CCCN)C
Outline: as §1

[18] = compound: CC1=C(C=C(C=C1)NC(=O)C2=CC(=CC=C2)C(C)(C)C#N)NC3=CC4=C(C=C3)N=CN(C4=O)C
Outline: as §1

[19] = compound: CC1=C(C=C(C=C1)NC(=O)C2=CC(=CC=C2)N(C)C)NC(=O)C3=CC=C(C=C3)O
Outline: as §1

[20] = compound: CC1=CC=C(C=C1)SC2=C3C=C(SC3=CN=C2)C(=O)N
Outline: as §1

Measured: log2 fold change

CALM2 (UniProt P0DP24)
inactive: [1] -0.089 | [2] 0.042 | [3] 0.062 | [4] 0.028 | [5] -0.117 | [6] 0.094 | [7] 0.001 | [8] 0.039 | [9] 0.118 | [10] 0.221 | [11] 0.262 | [12] 0.004 | [13] -0.014 | [14] -0.238 | [15] -0.07 | [16] -0.044 | [17] -0.101 | [18] -0.013 | [19] -0.099 | [20] 0.004

AURKA (UniProt O14965)
Chain of UniProt O14965 (O14965 whole entry, looked up): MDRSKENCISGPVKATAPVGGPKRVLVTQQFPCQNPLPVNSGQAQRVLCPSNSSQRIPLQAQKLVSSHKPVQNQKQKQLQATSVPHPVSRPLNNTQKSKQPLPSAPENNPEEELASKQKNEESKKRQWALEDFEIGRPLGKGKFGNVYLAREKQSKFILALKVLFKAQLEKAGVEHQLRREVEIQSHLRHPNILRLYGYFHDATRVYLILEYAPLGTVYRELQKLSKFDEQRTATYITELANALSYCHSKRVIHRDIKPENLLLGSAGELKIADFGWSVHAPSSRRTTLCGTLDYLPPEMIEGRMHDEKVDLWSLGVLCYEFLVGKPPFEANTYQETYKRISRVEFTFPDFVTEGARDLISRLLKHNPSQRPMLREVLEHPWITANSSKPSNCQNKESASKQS
inactive: [1] 0.111 | [2] -0.028 | [3] -0.033 | [4] 0.008 | [5] 0 | [6] -0.039 | [7] 0.359 | [8] 0.483 | [9] -0.004 | [10] 0.129 | [11] 0.348 | [12] 0.144 | [13] -0.042 | [14] 0.037 | [15] -0.051 | [16] 0.034 | [17] -0.039 | [18] -0.042 | [19] -0.005 | [20] 0.007

BRD4 (UniProt O60885)
inactive: [1] -0.001 | [2] -0.011 | [3] 0.059 | [4] 0.013 | [5] -0.007 | [6] 0.05 | [7] -0.061 | [8] -0.016 | [9] 0.032 | [10] 0.028 | [11] -0.011 | [12] -0.017 | [13] 0.023 | [14] -0.042 | [15] -0.016 | [16] -0.006 | [17] 0.001 | [18] 0.061 | [19] 0.006 | [20] -0.021

CD63 (UniProt P08962)
Chain of UniProt P08962 (P08962 whole entry, looked up): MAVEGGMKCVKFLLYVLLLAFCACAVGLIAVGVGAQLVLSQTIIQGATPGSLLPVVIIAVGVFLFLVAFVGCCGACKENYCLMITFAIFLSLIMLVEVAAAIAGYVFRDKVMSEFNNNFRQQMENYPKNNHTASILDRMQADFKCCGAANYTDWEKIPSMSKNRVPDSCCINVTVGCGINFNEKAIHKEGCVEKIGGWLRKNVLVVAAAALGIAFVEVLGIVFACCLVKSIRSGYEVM
inactive: [1] -0.042 | [2] 0.026 | [3] -0.031 | [4] 0.047 | [5] 0.057 | [6] -0.114 | [7] -0.038 | [8] 0.018 | [9] -0.016 | [10] 0.066 | [11] -0.012 | [12] -0.063 | [13] 0.078 | [14] -0.023 | [15] 0.017 | [16] 0.005 | [17] 0.049 | [18] 0 | [19] 0.039 | [20] 0.023

CDK9 isoform 2 (UniProt P50750)
Chain of UniProt P50750 (P50750 whole entry, looked up): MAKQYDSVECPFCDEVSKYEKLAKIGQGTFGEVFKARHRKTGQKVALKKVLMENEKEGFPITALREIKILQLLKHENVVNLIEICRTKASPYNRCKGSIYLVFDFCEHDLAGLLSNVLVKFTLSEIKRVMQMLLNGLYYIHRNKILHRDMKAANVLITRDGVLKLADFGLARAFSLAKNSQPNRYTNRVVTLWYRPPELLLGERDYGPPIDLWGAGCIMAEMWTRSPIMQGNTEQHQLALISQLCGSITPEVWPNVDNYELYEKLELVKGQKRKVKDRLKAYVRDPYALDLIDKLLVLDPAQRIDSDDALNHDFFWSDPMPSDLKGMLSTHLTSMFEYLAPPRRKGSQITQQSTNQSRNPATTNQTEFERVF
inactive: [1] -0.055 | [2] -0.054 | [3] 0.195 | [4] 0.019 | [5] 0.02 | [6] -0.01 | [7] 0.019 | [8] 0.102 | [9] 0.005 | [10] -0.002 | [11] -0.042 | [12] 0.269 | [13] 0.013 | [14] 0.026 | [15] -0.092 | [16] -0.026 | [17] -0.021 | [18] -0.032 | [19] 0.004 | [20] -0.021

ATP6V0A2 (UniProt Q9Y487)
Chain of UniProt Q9Y487 (Q9Y487 whole entry, looked up): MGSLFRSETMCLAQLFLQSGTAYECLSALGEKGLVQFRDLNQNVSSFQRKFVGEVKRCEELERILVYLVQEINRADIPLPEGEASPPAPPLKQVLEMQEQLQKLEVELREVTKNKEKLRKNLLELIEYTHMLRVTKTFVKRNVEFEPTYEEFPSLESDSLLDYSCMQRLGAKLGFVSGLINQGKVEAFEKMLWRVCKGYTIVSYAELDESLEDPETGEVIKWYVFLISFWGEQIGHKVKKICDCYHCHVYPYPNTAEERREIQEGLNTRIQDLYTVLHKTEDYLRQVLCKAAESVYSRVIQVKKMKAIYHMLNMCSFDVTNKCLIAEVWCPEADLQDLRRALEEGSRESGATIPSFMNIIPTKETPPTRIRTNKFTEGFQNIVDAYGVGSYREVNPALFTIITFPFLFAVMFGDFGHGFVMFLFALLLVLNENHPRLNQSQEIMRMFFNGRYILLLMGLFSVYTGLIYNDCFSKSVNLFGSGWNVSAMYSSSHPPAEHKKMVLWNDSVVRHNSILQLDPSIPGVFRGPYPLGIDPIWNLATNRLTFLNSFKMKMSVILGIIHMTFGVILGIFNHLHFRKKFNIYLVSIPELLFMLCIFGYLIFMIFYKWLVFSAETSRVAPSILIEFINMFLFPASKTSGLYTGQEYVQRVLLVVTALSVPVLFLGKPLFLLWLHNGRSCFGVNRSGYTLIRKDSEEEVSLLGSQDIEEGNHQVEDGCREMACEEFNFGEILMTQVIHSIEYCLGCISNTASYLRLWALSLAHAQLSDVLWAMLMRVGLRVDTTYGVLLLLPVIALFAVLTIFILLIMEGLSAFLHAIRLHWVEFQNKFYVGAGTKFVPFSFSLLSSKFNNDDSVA
inactive: [1] 0.026 | [2] 0.027 | [3] 0.044 | [4] -0.006 | [5] 0.035 | [6] 0.004 | [7] -0.024 | [8] -0.012 | [9] 0 | [10] 0.042 | [11] 0.016 | [12] -0.017 | [13] 0 | [14] -0.073 | [15] -0.077 | [16] 0.007 | [17] -0.014 | [18] 0.041 | [19] -0.032 | [20] 0.012

ATP5PF isoform 2 (UniProt P18859)
Chain of UniProt P18859 (P18859 whole entry, looked up): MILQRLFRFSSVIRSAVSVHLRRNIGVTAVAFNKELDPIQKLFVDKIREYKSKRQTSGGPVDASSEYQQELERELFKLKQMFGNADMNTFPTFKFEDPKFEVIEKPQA
inactive: [1] 0.063 | [2] 0.107 | [3] -0.021 | [4] 0.011 | [5] 0.017 | [6] 0.05 | [7] -0.01 | [8] -0.003 | [9] 0.09 | [10] -0.026 | [11] 0.069 | [12] -0.055 | [13] -0.003 | [14] 0.063 | [15] -0.053 | [16] -0.032 | [17] -0.055 | [18] 0.026 | [19] 0.05 | [20] 0.083

ATG13 isoform 2 (UniProt O75143)
Chain of UniProt O75143 (O75143 whole entry, looked up): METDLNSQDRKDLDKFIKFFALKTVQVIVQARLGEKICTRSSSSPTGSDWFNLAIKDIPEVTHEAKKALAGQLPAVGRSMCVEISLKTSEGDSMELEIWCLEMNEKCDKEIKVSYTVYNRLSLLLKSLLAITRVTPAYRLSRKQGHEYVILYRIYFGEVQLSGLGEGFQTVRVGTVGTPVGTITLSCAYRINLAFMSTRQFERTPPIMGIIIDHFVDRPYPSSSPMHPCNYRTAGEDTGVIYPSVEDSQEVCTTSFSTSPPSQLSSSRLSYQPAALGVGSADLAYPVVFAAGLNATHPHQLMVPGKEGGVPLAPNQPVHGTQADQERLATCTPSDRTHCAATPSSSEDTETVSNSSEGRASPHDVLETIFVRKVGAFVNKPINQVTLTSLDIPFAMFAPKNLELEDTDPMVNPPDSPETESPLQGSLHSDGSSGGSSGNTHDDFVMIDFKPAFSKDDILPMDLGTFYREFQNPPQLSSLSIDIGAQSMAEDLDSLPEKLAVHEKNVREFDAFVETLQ
inactive: [1] 0.019 | [2] -0.055 | [3] -0.033 | [4] 0.021 | [5] -0.001 | [6] -0.004 | [7] 0.02 | [8] -0.031 | [9] 0.019 | [10] 0.006 | [11] 0.01 | [12] 0.011 | [13] -0.003 | [14] -0.018 | [15] 0.004 | [16] 0 | [17] -0.006 | [18] 0.048 | [19] -0.024 | [20] 0.016
